Screens: PubChem, National Center for Advancing Translational Sciences (NCATS)
DT40 TDP1 CPT – DT40-hTDP1 cell growth loss with CPT. actives 12% (n = 420,000). Potency, µM (highest dose often 46.2 µM), for the others: at the top dose activity change, negative = growth inhibition, actives largely listed as inhibitors. chicken DT40 Tdp1-/-;hTDP1 cells + 20 nM CPT, ATP luminescence, 48 h. AID 686979; also: potency is read from the fitted curve at half-maximal effect; nearly all actives have a fitted effect of over 55% in size
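Chicken DT40 Tdp1-/- cells stably complemented with human TDP1 were seeded at 400 cells/well in medium containing 20 nM camptothecin, exposed to pin-transferred compounds, and grown at 37 °C for at least 48 hr. Viability was read as ATP luminescence.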
TDP1 block – inhibitors of human tyrosyl-DNA phosphodiesterase TDP1 | actives 0.28% (n = 350,000) | Potency, µM (highest dose often 130 µM), inactives show at the top dose activity change, negative = inhibition, hits mostly inhibitors | AID 485290 | recombinant TDP1, AlphaScreen DNA substrate cleavage; also: potency is read from the fitted curve at half-maximal effect; nearly all actives have a fitted effect of over 40% in size
Target sequence (Q9NUW8 whole entry, looked up): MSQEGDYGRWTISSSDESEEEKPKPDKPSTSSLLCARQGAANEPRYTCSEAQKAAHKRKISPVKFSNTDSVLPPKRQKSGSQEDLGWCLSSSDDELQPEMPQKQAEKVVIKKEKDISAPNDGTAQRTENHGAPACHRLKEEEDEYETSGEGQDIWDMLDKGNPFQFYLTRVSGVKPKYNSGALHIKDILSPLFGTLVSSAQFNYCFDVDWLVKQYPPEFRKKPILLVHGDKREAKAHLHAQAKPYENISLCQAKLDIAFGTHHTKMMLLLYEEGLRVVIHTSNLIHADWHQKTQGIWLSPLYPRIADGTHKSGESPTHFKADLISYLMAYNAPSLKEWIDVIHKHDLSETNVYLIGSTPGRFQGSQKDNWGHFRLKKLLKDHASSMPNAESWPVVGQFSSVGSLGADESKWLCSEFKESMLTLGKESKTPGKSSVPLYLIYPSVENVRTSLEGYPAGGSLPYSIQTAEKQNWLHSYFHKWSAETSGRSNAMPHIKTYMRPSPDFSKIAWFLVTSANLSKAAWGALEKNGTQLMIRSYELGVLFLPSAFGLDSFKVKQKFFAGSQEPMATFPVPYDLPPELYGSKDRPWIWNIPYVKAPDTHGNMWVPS
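Tdp1 1 nM final; 15 min RT w/ cpd; substrate 15 nM, 5 min; beads 10 ug/ml, 10 min; AlphaScreen read. Neg ctrl: no enzyme.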
DT40 TDP1 no CPT – qHTS for Inhibitors of human tyrosyl-DNA phosphodiesterase 1 (TDP1): qHTS in cells in absence of CPT; DT40 Tdp1-/- hTDP1 cells, no CPT, ATP luminescence, 48 h; Potency, µM (highest dose often 46.2 µM), for inactives: top-dose activity change, negative = growth inhibition, hits mostly inhibitors; actives 15% (n = 420,000); AID 686978, 2013; also: potency is read from the fitted curve at half-maximal effect; nearly all actives have a fitted effect of over 55% in size
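Compound effects on proliferation are scored in DT40 Tdp1-/-;hTDP1 cells in the absence of CPT. ATP levels (CellTiter-Glo luminescence) are recorded after a ≥48 hr, 37 °C incubation.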
Giardia killer – kills Giardia lamblia; Giardia lamblia trophozoite viability; activity change, % at 7.66 µM, hits read low; actives 0.15% (n = 340,000); in the data active = activity change below about -80%; inconclusive = between about -30% and that limit;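 also: parasites exposed to compound for two days anaerobically before the ATP read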
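Giardia trophozoites, 100 cells per well, were exposed to compounds for 48 hrs at 37 deg C under anaerobic conditions; viability was then read as ATP content by bioluminescence after 15-30 min at room temperature.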
ELG1 repair inh – inhibitors of ELG1-dependent DNA repair in HEK293T cells; HEK293T ELG1-luciferase reporter, luminescence, 16 h; DNA damage induced by 5-fluorouridine; Potency, µM (highest dose often 46.1 µM), inactives show top-dose activity change, negative = inhibition, most hits filed as inhibitors; actives 2.3% (n = 330,000); AID 504467; also: potency is read from the fitted curve at half-maximal effect; nearly all actives have a fitted effect of over 55% in size
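Reporter activity after DNA damage by 5-fluorouridine is monitored. Compound-treated cells incubate 16 hr at 37 °C, then ONE-Glo is added for 30 min before luminescence reading.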
IL1B secr inh – inflammasome signaling inhibition, IL-1 beta readout | THP-1 LPS/ATP IL-1B secretion, AlphaLISA, 16 h; active compounds read low | activity change, % at 57.5 µM | actives 4.7% (n = 360,000); in the data active = activity change below about -50%; inconclusive = mostly about -30% to -49%
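Secreted IL-1B measured by AlphaLISA bead assay after 16 h compound exposure of THP-1 cells; compounds (final up to 57.5 uM) added 1 h before LPS (250 ng/mL) and ATP (1.25 mM) stimulation; lower signal means less secretion.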
Numbers without * were called inactive; ? = inconclusive; . = no result given; ! = a repeat was not active; [ ] = another dose, or the depositor's remark. In the library only some 19% were active in any assay of this set; here they are far more common. Unless noted, calls follow the shape of the dose curve; as a rule, active = well fitted curve in the direction sought with a large enough effect; inconclusive = small, poorly fitted or top-dose-only effect, or another doubt; inactive = no such curve, though single readings can be large; an effect the other way counts as inactive or inconclusive. % is scaled to controls: 0 for no effect and ±100 for the full control effect.

SMILES | DT40 TDP1 CPT | TDP1 block | DT40 TDP1 no CPT | Giardia killer | ELG1 repair inh | IL1B secr inh
Cc1ccc(C2=NC3(CCCCC3)N=C2SCC(=O)Nc2ccc3c(c2)OCCO3)cc1 | 20.6µM* | 1.3% | ? | 7.9 | ? | -93.2*
CCCc1ccc(C(=O)NC(=O)c2ccccc2O)cc1 | 2.31µM* | 1.4% | 2.91µM* | -19.5 | ? | 33.7
CCn1ccc(-c2ccccc2)c(C#N)c1=O | 0.5% | -5.5% | 2.8% | 20.4 | 0.0% | -2.9
COCC1CCCN(Cc2cn(-c3ccccc3F)nc2-c2cc(C)sc2C)C1 (stereo not given) | 16.4µM* | 0.0% | 18.4µM* | 10.5 | 4.5% | 0.0
COc1ccc(NCc2cc3cc4c(cc3n(CC(=O)Nc3cccc(F)c3)c2=O)OCO4)cc1 | . | 11.3% | . | . | . | .
CCOc1ccc(CCN2C(=O)C(=O)N([C@@H](Cc3ccccc3)CN3CCC[C@H]3CN3C(=O)C(=O)NC[C@@H]3CC(C)C)C[C@@H]2Cc2ccc(O)cc2)cc1 | -91.2% | . | ? | . | . | -53.0*
COc1ccccc1Cc1c(-c2ccc(OC)c(OC)c2)nc2ccc(C)cn12 | ? | . | 23.1µM* | . | . | -24.2
O=C(NCc1ccccc1)C1=C[C@H](c2csc3ccccc23)C[C@H](OCCCCO)O1 | 16.4µM* | 1.3% | 18.4µM* | -9.7 | ? | -25.4
CCCCn1nnnc1NCc1ccc(N(CC)CC)cc1 | ? | -3.6% | -21.6% | 5.4 | -21.5% | 13.3
CCc1ccccc1NC(=O)C1CCCN1C(=O)Nc1ccc(C)cc1 (stereo not given) | 3.0% | . | -13.2% | -21.1 | 7.5% | 13.5
COc1ccccc1N1CCN(C(=O)CSc2ncccc2-c2nc3ccccc3[nH]2)CC1 | 14.6µM* | 2.2% | ? | 9.2 | ? | 0.0
CCN(c1ccccc1)S(=O)(=O)c1ccc(OC)c(NC(=O)CNCCc2ccccc2)c1 | 25.9µM* | -8.2% | 20.6µM* | 4.5 | ? | ?
COC(=O)C[C@H]1c2cc(C(F)(F)F)ccc2S(=O)(=O)N1C1CCCCC1 | ? | . | ? | 7.7 | . | 5.3
Cn1c2ccccc2c(=O)c2ccc(C#Cc3ccc(N)cc3)cc21 | ? | . | 16.4µM* | 13.8 | -34.9% | -28.0
CC(C)CN1CCNC(=O)C1CC(=O)NCCCN1CCCc2ccccc21 (stereo not given) | -1.6% | 9.6% | -7.3% | -11.5 | -1.9% | 14.1
CSc1nc(N)c(C#N)c(-c2ccc(Cl)cc2)c1C#N | -18.1% | 4.1% | 16.4µM* | -16.4 | 3.8% | -4.5
CCn1c2ccccc2c2cc(N)ccc21 | 25.9µM* | 9.6% | ? | 4.7 | -0.9% | -12.0
CCOC(=O)c1[nH]cnc1C(=O)Nc1ccccc1OC | -13.4% | -2.6% | -13.8% | 4.7 | 4.3% | 9.2
COc1ccc(CCCCCCOCc2ccccc2)cc1 | -3.2% | 20µM* | 15.3% | 4.8 | 21.6% | 0.0
C[C@H](CO)N1C[C@H](C)[C@@H](CN(C)C(=O)Nc2ccccc2)Oc2c(NC(=O)Cc3ccccc3)cccc2C1=O | -24.9% | 1.4% | 5.3% | 2.5 | 17.0% | 6.1
COc1ccc(C=CC(=O)c2ccc(OCc3ccccc3)c(OC)c2)cc1OC | 25.9µM* | . | 18.4µM* | . | . | -5.8
Cc1oc2ncn(C)c(=O)c2c1C(=O)N1CCN(c2ccc(Cl)cc2)CC1 | 5.1% | 4.2% | 3.4% | . | . | .
CCCCS(=O)(=O)c1oc(-c2cccs2)nc1S(=O)(=O)c1ccc(F)cc1 | 0.82µM* | 6.1% | 0.581µM* | . | . | .
C[C@@H]1CN([C@@H](C)CO)C(=O)CCCn2nncc2CO[C@H]1CN(C)S(=O)(=O)c1cccc(F)c1 | 0.5% | . | -16.6% | . | . | 14.2
Cc1ccc(NC(=O)CSc2n[nH]c(-c3ccco3)n2)c(C)c1 | -4.7% | 2.5% | -12.0% | 3.5 | 5.2% | 6.6
SMILES | DT40 TDP1 CPT | TDP1 block | DT40 TDP1 no CPT | Giardia killer | ELG1 repair inh | IL1B secr inh
NC(=O)[C@H]1CC2(CC(c3cccc(NC(=O)CC(c4ccccc4)c4ccccc4)c3)=NO2)CN1C(=O)CC(c1ccccc1)c1ccccc1 (stereo not given in full) | ? | -3.5% | ? | 15.5 | -2.1% | ?
CCOc1ccc(Nc2nc(N)nc(CN3CCN(c4ccccc4F)CC3)n2)cc1 | -9.8% | 8.2% | 18.4µM* | -24.7 | 16.4µM* | -7.6
CC(=O)Nc1ccc(/C=C2\CCc3ccccc3C2=O)cc1 | 15.4% | . | -24.7% | -11.0 | ? | -96.1*
COc1ccc(CCNc2c(N)n(Cc3ccccc3)c(=O)[nH]c2=O)cc1OC | -95.8% | 4.8% | ? | 15.7 | -7.1% | -55.4*
Cc1ccc(NS(=O)(=O)c2ccc3c(c2)N(C)CCO3)cc1 | ? | 3.9% | ? | -26.0 | -23.6% | 63.8
COC(=O)c1ccccc1NC(=S)NC(NC(=O)COc1ccccc1)C(Cl)(Cl)Cl (stereo not given) | -1.6% | 3.9% | -19.7% | 26.2 | 0.0% | -76.6*
COc1ccc(C(CCN)Cc2ccccc2)cc1 (stereo not given) | 29.1µM* | 5.4% | 20.6µM* | -12.4 | -15.8% | -50.9*
Cc1cccc(-c2nc(CN3CCCC(C(=O)NC4CCCC4)C3)c(C)o2)c1 (stereo not given) | ? | 3.1% | 11.6µM* | 31.9 | ? | -23.9
Cn1c(Cn2c(=O)sc3ccccc32)nnc1SCC(=O)NCCc1ccccc1 | 8.8% | 2.6% | -11.2% | -3.5 | 0.8% | -1.9
O=C(Nc1nc(COc2ccccc2)cs1)C12CC3CC(CC(C3)C1)C2 | 22.4µM* | -3.9% | ? | -1.1 | ? | -27.8
CCCCn1c(SCc2ccc(C(=O)OC)o2)nc2cc(S(N)(=O)=O)ccc21 | 3.26µM* | -2.0% | 9.2µM* | 15.5 | 10.3µM* | -78.1*
CC(C)(C)NC(=O)C(c1ccsc1)N(CCc1ccccc1)C(=O)Cn1nnc2ccccc21 (stereo not given) | ? | 0.0% | -29.6% | 10.1 | ? | 25.9
COc1ccccc1N1C(=O)N(CC(=O)C(C)(C)C)c2ccccc2S1(=O)=O | -22.4% | -3.4% | ? | -16.8 | 27.9% | 5.8
O=C(Nc1ccnn1C1CCN(Cc2ccc(CO)o2)CC1)c1ccccc1 | -6.6% | -0.4% | ? | -19.1 | 24.9% | 21.0
COc1ccc(CNC(=O)C(=O)NCC2CCCN2S(=O)(=O)c2cccs2)cc1 (stereo not given) | ? | . | ? | -8.7 | 0.0% | -3.2
COc1cccc(CNC(=O)Cc2ccc(-c3ccccc3)cc2)c1 | ? | 13.6% | 20.6µM* | -7.9 | -23.9% | 21.9
O=C(COS(=O)c1ccccc1)Nc1cc(Cl)ccc1N1CCOCC1 (stereo not given) | 6.0% | 5.4% | ? | 9.7 | ? | -18.5
Cc1ccc(CS(=O)(=O)c2ncc(Cl)c(C(=O)Nc3nnc(C(C)C)s3)n2)cc1 | 5.8µM*! | 2.5% | 11.6µM* | -1.7 | ? | -100.5*
O=C(c1ccc(Cl)c(Cl)c1)N1CCC(=O)N([C@H](COCc2ccccc2)Cc2ccccc2)CC1 | 20.6µM* | . | 18.4µM* | . | . | -13.0
